Measured values published in paper PMC12820563, “FoxP3 forms a head-to-head dimer in vivo and stabilizes its multimerization on adjacent microsatellites”.
Over roughly 16,000 sequences, “rpm ratio (pull-down/input)” has its median near 0.5; the highest 2% begin near 5.5. Many of the other results were omitted from the sample, so the highest values are more common in it than they were.

What follows are sequences tested against T1, MBP-FoxP3dN (Mus musculus, UniProt Q99JB6 188-423) (assay: PD-seq (MBP pull-down with sequencing); 20 mM Tris-HCl pH 7.5, 100 mM NaCl, 1.5 mM MgCl2, 0.4 uM protein, 0.1 uM dsDNA library, 30 min, room temperature, amylose pull-down; high values mean tight binding). Conditions: protein: recombinant; tags: His6-MBP; chain copies: 2; dsDNA, one strand shown.
T1 sequence: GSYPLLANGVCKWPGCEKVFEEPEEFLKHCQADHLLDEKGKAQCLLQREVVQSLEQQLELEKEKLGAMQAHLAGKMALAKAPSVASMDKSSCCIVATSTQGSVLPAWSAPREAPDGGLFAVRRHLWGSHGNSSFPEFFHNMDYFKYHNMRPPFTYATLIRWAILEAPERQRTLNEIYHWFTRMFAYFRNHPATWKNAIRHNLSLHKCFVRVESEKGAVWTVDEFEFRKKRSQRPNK
How it was run: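 Amylose resin was used to capture complexes formed during 30 min at room temperature in Tris pH 7.5 buffer with NaCl and MgCl2 between 0.4 µM His6-MBP-tagged mouse FoxP3 or FoxP1 fragment lacking the N-terminus, expressed in E. coli, and 0.1 µM Klenow-filled double-stranded degenerate DNA library. After three washes, the DNA was released with proteinase K, barcoded by PCR and sequenced on Illumina. Binding is pooled-replicate reads-per-million enrichment, pull-down over input.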
In the case of “GATGATTGTTCTCCCAGCTGATGAATTAGCTGGCTCGAGTAAACAAATTTTCCTAATCTTTCTGTTCAAGCGCCATCTAC”, the binding signal is reported as 0.476 RPM ratio (pull-down/input). In the case of “GATGATTGTTCTCCCAGCTGATGAATTTAGAGACTCGAGTAAACAAATTTTCCTAATCTTTCTGTTCAAGCGCCATCTAC”, the binding signal is reported as 0.585 RPM ratio (pull-down/input). In the case of “GATGATTGTTCTCCCAGCTGATGAATTGTGTTGTTCGAGTAAACAAATTTTCCTAATCTTTCTGTTCAAGCGCCATCTAC”, the binding signal is reported as 8.43 RPM ratio (pull-down/input). “GATGATTGTTCTCCCAGCTGATGAATTCTTTTGATCGAGTAAACAAATTTTCCTAATCTTTCTGTTCAAGCGCCATCTAC” was tested, and the binding signal was 0.285 RPM ratio (pull-down/input). For “GATGATTGTTCTCCCAGCTGATGAATTCGCAAACTCGAGTAAACAAATTTTCCTAATCTTTCTGTTCAAGCGCCATCTAC”, the binding signal was 0.431 RPM ratio (pull-down/input). For “GATGATTGTTCTCCCAGCTGATGAATTTGGCGGCTCGAGTAAACAAATTTTCCTAATCTTTCTGTTCAAGCGCCATCTAC”, the binding signal was 0.668 RPM ratio (pull-down/input). “GATGATTGTTCTCCCAGCTGATGAATTTTATTAGTCGAGTAAACAAATTTTCCTAATCTTTCTGTTCAAGCGCCATCTAC” was tested, and the binding signal was 4.27 RPM ratio (pull-down/input). In the case of “GATGATTGTTCTCCCAGCTGATGAATTTCTGTTTTCGAGTAAACAAATTTTCCTAATCTTTCTGTTCAAGCGCCATCTAC”, the binding signal is reported as 1.13 RPM ratio (pull-down/input). In the case of “GATGATTGTTCTCCCAGCTGATGAATTAGTTAGTTCGAGTAAACAAATTTTCCTAATCTTTCTGTTCAAGCGCCATCTAC”, the binding signal is reported as 4.22 RPM ratio (pull-down/input). For “GATGATTGTTCTCCCAGCTGATGAATTGTGATGATCGAGTAAACAAATTTTCCTAATCTTTCTGTTCAAGCGCCATCTAC”, the binding signal was 2.48 RPM ratio (pull-down/input). For “GATGATTGTTCTCCCAGCTGATGAATTTATACGTTCGAGTAAACAAATTTTCCTAATCTTTCTGTTCAAGCGCCATCTAC”, the binding signal was 0.886 RPM ratio (pull-down/input). For “GATGATTGTTCTCCCAGCTGATGAATTTTCTTGCTCGAGTAAACAAATTTTCCTAATCTTTCTGTTCAAGCGCCATCTAC”, the binding signal was 0.298 RPM ratio (pull-down/input). “GATGATTGTTCTCCCAGCTGATGAATTTAACGAGTCGAGTAAACAAATTTTCCTAATCTTTCTGTTCAAGCGCCATCTAC” was tested, and the binding signal was 0.208 RPM ratio (pull-down/input). For “GATGATTGTTCTCCCAGCTGATGAATTGTGTAAATCGAGTAAACAAATTTTCCTAATCTTTCTGTTCAAGCGCCATCTAC”, the binding signal was 0.96 RPM ratio (pull-down/input). For “GATGATTGTTCTCCCAGCTGATGAATTGCTTAAATCGAGTAAACAAATTTTCCTAATCTTTCTGTTCAAGCGCCATCTAC”, the binding signal was 0.457 RPM ratio (pull-down/input). In the case of “GATGATTGTTCTCCCAGCTGATGAATTTTGTATCTCGAGTAAACAAATTTTCCTAATCTTTCTGTTCAAGCGCCATCTAC”, the binding signal is reported as 5.89 RPM ratio (pull-down/input). With “GATGATTGTTCTCCCAGCTGATGAATTGTTAACTTCGAGTAAACAAATTTTCCTAATCTTTCTGTTCAAGCGCCATCTAC” the binding signal was 0.587 RPM ratio (pull-down/input). With “GATGATTGTTCTCCCAGCTGATGAATTCTGTGTTTCGAGTAAACAAATTTTCCTAATCTTTCTGTTCAAGCGCCATCTAC” the binding signal was 3.31 RPM ratio (pull-down/input).
